Bioassay records from PubChem BioAssay.
This excerpt belongs to a sample that is enriched for hits.
nsP2pro primary: Primary qHTS for inhibitors of NSP2Pro chikungunya virus (CHIKV); AID 1964107, 2024; FRET peptide cleavage, nsP2pro, fluorescence 1 h; Potency, µM (series often up to 24.9 µM), inactives show at the top dose activity change, negative = inhibition, hits mostly inhibitors; 1.1% of 31,000 active; Polyprotein P1234 (Chikungunya virus (strain S27-African prototype)), Q8JUX6; further: nearly all actives have a fitted effect of over 60% in size
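Enzyme 150 nM, substrate 2.5 uM (both final); Tris-HCl 10 mM pH 8.0 + 0.01% Tween 20; cpd up to 25 uM, 7 pts; 15 min preinc., 1 h RT; fluorescence ex 525/em 598.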
nsP2 cell sec: Secondary cell base assay for inhibitors of NSP2Pro Chikungunya virus (CHIKV). shares compounds with nsP2pro primary. 10% of 450 active. Potency, µM (titrated, usually from 51.1 µM), inactives show top-dose activity change, negative = inhibition, actives largely listed as inhibitors. cell-based CHIKV nsP2 protease reporter assay; further: nearly all actives have a fitted effect of over 70% in size
CHIKV NSP2 FL: Selectivity profile for inhibitors of NSP2Pro chikungunya virus (CHIKV): Full length NSP2 enzyme counterscreen (CHIKV-NSP2) | shares compounds with nsP2pro primary | Full-length CHIKV NSP2 protease enzymatic counterscreen | Potency, µM (top dose mostly 50.7 µM), without a hit: at the top dose activity change, negative = inhibition, hits mostly inhibitors | 39% of 410 active | AID 1964101, 2024; further: nearly all actives have a fitted effect of over 65% in size
Furin counter: Selectivity profile for inhibitors of NSP2Pro chikungunya virus (CHIKV): Human furin counterscreen; shares compounds with nsP2pro primary; Recombinant human furin enzymatic counterscreen, fluorogenic substrate; Potency, µM (top dose mostly 50.6 µM), inactives show top-dose activity change, negative = inhibition, hits mostly inhibitors; 6% of 410 active; AID 1964102, 2024
NS23 peptide cs: Selectivity profile for inhibitors of NSP2Pro chikungunya virus (CHIKV): Endogenous NS2/3 peptide Counterscreen | 34% of 410 active | Purified CHIKV nsP2 protease, endogenous NS2/3 peptide cleavage | Potency, µM (series often up to 51 µM), for the others: top-dose activity change, negative = inhibition, actives largely listed as inhibitors | shares compounds with nsP2pro primary | AID 1964103, 2024; further: nearly all actives have a fitted effect of over 55% in size
Papain cs: Selectivity profile for inhibitors of NSP2Pro chikungunya virus (CHIKV): Papain Counterscreen; shares compounds with nsP2pro primary; purified papain protease activity, enzymatic inhibition; Potency, µM (titrated, usually from 51 µM), for the others: at the top dose activity change, negative = inhibition, hits mostly inhibitors; 5% of 410 active
Target sequence (P00784 whole entry, looked up): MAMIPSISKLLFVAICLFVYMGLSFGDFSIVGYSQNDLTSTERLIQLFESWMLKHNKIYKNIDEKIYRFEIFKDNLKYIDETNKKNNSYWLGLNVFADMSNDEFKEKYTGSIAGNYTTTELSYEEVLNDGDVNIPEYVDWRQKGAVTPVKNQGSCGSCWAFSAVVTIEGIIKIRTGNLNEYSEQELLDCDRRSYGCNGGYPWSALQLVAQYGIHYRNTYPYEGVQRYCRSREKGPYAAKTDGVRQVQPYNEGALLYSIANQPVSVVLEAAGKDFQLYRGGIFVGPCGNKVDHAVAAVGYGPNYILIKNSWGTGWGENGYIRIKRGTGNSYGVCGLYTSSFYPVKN
nsP2pro confirm: Confirmatory qHTS for inhibitors of NSP2Pro chikungunya virus (CHIKV); shares compounds with nsP2pro primary; CHIKV nsP2 protease enzymatic activity, qHTS; Potency, µM (doses to about 25.5 µM), inactives show at the highest dose activity change, negative = inhibition, usual class: inhibitors; 43% of 410 active; AID 1964105, 2024; further: nearly all actives have a fitted effect of over 75% in size
HCV NS3 4A cs: Selectivity profile for inhibitors of NSP2Pro chikungunya virus (CHIKV): NS34A-HCV Counterscreen; 20% of 410 active; shares compounds with nsP2pro primary; AID 1964106, 2024; Potency, µM (titrated, usually from 50.9 µM), actives largely listed as inhibitors; HCV NS3/4A protease biochemical counterscreen; further: nearly all actives have a fitted effect of over 55% in size
The depositor's hits bear a star; i = inactive; ? = inconclusive; [ ] = remark or other dose. The call rests on the fitted dose curve. On the % scale 0 is the no-effect control and ±100 the full control effect; potency means the concentration at half of the fitted maximal effect.

SMILES	nsP2pro primary	others
CC(=O)Nc1ccc(C)c(C(=O)N[C@H](C)c2cccc3ccccc23)c1	-7%
O=C(NCCc1nc2ccccc2n1CCOc1ccccc1F)C1CCCCC1	-8%
C[C@@H](OC(=O)/C=C/c1ccc(O)cc1)C1=C[C@]2(C=C[C@@H]3C(C(=O)O)=CO[C@@H](O[C@@H]4O[C@H](CO[C@@H]5O[C@H](CO)[C@@H](O)[C@H](O)[C@H]5O)[C@@H](O)[C@H](O)[C@H]4O)[C@@H]32)OC1=O	21%[10 µM]
Cc1cc(C)nc(NC(=S)N2CCN(c3ccc4cnccc4c3)CC2)c1	-2%
O=C(Nc1cnc(N2CCC(N3CCCCC3)CC2)c(C(=O)O)c1)c1ccc(Br)cc1	4µM*	nsP2 cell sec=-2%;CHIKV NSP2 FL=4.1µM*;Furin counter=?;NS23 peptide cs=16µM*;Papain cs=-7%;nsP2pro confirm=8µM*;HCV NS3 4A cs=4.1µM*
Cc1ccnc(NC(=S)N2CCN(c3cc(C(F)(F)F)cc(C(F)(F)F)c3)CC2)c1	-20%
Cn1nnnc1SCCNCc1ccccc1OCc1ccccc1F	-23%
O=C(Cc1cc2c(cc1Cl)OCCO2)N[C@@H]1COCC[C@@H]1OCC1CC1	i
COC(=O)c1ccc(O)c2ncc(-c3ccc(C(=O)NCCCN(C)C)cc3)cc12	i
CCN1CCCN(S(=O)(=O)c2cccs2)CC12CCOCC2	5%
COc1ccc([S+](=O)([O-])N2CCCN([S+](=O)([O-])c3ccc(OC)c(N)c3)CC2)cc1N	-6%
c1nc(NCCC2CCCO2)c2cc(-c3ccc4c(c3)OCO4)ccc2n1 (stereo unspecified)	i
COc1cc(C(=O)NC2CCN(C)CC2)ccc1Nc1ncc2c(n1)N(C1CCCC1)CC(F)(F)C(=O)N2C	118%
NC(=O)OCC(N)Cc1ccccc1 (stereo unspecified)	-6%
CCOc1cccc(C(=O)Nc2ccc(S(=O)(=O)N(Cc3ccccc3)c3ccccc3)cc2)c1	-12%
O=C(O)c1ccc(-c2ccc3ncnc(NCC4CCCO4)c3c2)o1 (stereo unspecified)	4%
CCN1CCN(c2ncc3c(n2)CCN(Cc2ccc(OC(C)C)cc2)C3)CC1	-12%
CCC1CN(C(=O)c2ccc(NCc3cnn(CC)c3)nc2)CCN1C(C)C (stereo unspecified)	1%
O=C(Nc1ccc(OC(F)(F)F)cc1)c1cc(-c2ccc(Cl)cc2)on1	-15%
